Source: PubChem (National Center for Advancing Translational Sciences (NCATS))
JMJD2A Tudor = blocks the human JMJD2A Tudor domain. AlphaScreen JMJD2A-Tudor / H3K4me3 peptide binding. 390,000 tested, 4.4% active. O75164. Potency, µM (series often up to 114 µM), usual class: inhibitors; note: nearly all actives have a fitted effect of over 50% in size
G9a block = blocks human histone lysine methyltransferase G9a | AID 504332 | 350,000 tested, 8.8% active | G9a H3K9 monomethylation, AlphaScreen, 2 h | Potency, µM (top dose mostly 102 µM), actives largely listed as inhibitors; note: nearly all actives have a fitted effect of over 75% in size
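Methyltransferase reactions run at room temperature for 2 h (20 nM enzyme, 500 nM biotin-H3K9 peptide, 20 uM SAM) after a 15 min compound preincubation; product detected by AlphaScreen beads and anti-H3K9me1 antibody.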
BAZ2B block = BAZ2B (human) inhibition; Q9UIF8; AlphaScreen BAZ2B-H3K14Ac peptide displacement; Potency, µM (titrated, usually from 114 µM), usual class: inhibitors; 360,000 tested, 4.4% active; note: nearly all actives have a fitted effect of over 60% in size
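Compounds, titrated to a top concentration of 110 uM, were incubated 30 min at room temperature with preformed BAZ2B/acetyl-K14 H3 peptide complex (50 nM each). Proximity signal was measured by AlphaScreen after 20 min with beads.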
CtBP-E1A inh = inhibitors of CtBP/E1A interaction | AlphaScreen GST-E1A/His-CtBP binding, 1536-well; hits give low values | activity change, % (concentration not given with the values) | 340,000 tested, 0.49% active; in the data active = activity change below about -65%; inconclusive = mostly about -30% to -63%
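Steps: dispense buffer (Tris pH 8.0, NaCl 300 mM, TCEP 1 mM, BSA, Tween 20); add 5X protein mix (GST-E1A, His-CtBP, 125 nM each); pin 23 nL compound; 2 h at 37 °C, dark; add 5X beads (50 ug/mL); 1 h; read.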
HP1b binding inh = blocks HP1-beta chromodomain binding to methylated histone tails | 390,000 tested, 0.56% active | AlphaScreen HP1-beta / biotin-H3K9me3 peptide binding | Potency, µM (titrated, usually from 114 µM), actives largely listed as inhibitors | P83916; note: nearly all actives have a fitted effect of over 70% in size
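AlphaScreen: HP1-beta (50 nM) preformed 30 min with biotin-H3(1-18)K9me3 peptide (50 nM) in PBS pH 7.4, 0.01% Tween-20. Compound added for 30 min at RT, then streptavidin donor/nickel chelate acceptor beads (10 ug/mL) for 30 min.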
Six1-Eya2 inh = Six1/Eya2 interaction inhibition. activity change, % (test concentration not listed). AlphaScreen GST-Six1/His-Eya2 binding, biochemical; hits give low values. Q15475+O00167. 360,000 tested, 0.56% active; in the data active = activity change below about -65%; inconclusive = mostly about -30% to -63%
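AlphaScreen with GST-Six1 and His-Eya2 (5X mix: 250 nM and 500 nM), glutathione donor and nickel acceptor beads; buffer 50 mM Tris pH 8.0, 300 mM NaCl, 1 mM TCEP; 1 h at 37 C in the dark.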
Hits are given with their value; ! = a repeat was not active; [ ] = dose if it differs, or a comment. Rows were chosen to be rich in hits. Some 10% of all compounds tested hit in one or more screens of this group. Unless noted, calls come from the whole dose curve; as a rule, active = well fitted inhibition curve with a large enough effect; inconclusive = small, poorly fitted or top-dose-only effect; inactive = no such curve, though single readings can be large or run the other way.

For Nc1ccc2nc(-c3cccnc3)[nH]c2c1 the results were JMJD2A Tudor inactive, G9a block inactive, BAZ2B block inactive, CtBP-E1A inh inactive, HP1b binding inh inactive and Six1-Eya2 inh inactive.
Cc1oc(C(=O)O)cc1COc1cccc2cccnc12 was read as JMJD2A Tudor 79µM, G9a block 79µM, BAZ2B block 40µM, CtBP-E1A inh -71, HP1b binding inh inactive and Six1-Eya2 inh inconclusive.
Screening O=C(NCCCN1CCOCC1)c1ccc2c(c1)N(Cc1c(F)cccc1Cl)C(=O)c1ccccc1S2 returned JMJD2A Tudor inconclusive, G9a block 35µM, BAZ2B block inconclusive, HP1b binding inh inactive and Six1-Eya2 inh inactive.
Screening COc1ccc(-c2oc3c(c2C#CC(C)(C)O)C(OC)CCC3)cc1 (configuration not stated) returned CtBP-E1A inh inactive and Six1-Eya2 inh inactive.
Screening O=C(C1CCN(Cc2ccccc2O)CC1)N1CCN(Cc2ccc3c(c2)OCO3)CC1 returned JMJD2A Tudor 2.82µM, G9a block 6.31µM, BAZ2B block inconclusive, CtBP-E1A inh inactive, HP1b binding inh inconclusive and Six1-Eya2 inh inactive.
Screening Cc1cc(C)nc(SCC(=O)Oc2ccc3oc(=O)cc(C)c3c2)n1 returned JMJD2A Tudor inactive[11.4 µM], G9a block 50µM, BAZ2B block inactive, CtBP-E1A inh inactive, HP1b binding inh inactive and Six1-Eya2 inh inactive.
Screening CC(C)(C)C1CCC(OC(=O)C[N+]2(C)CCCCC2)CC1 (configuration not stated) returned JMJD2A Tudor inactive, G9a block inactive, BAZ2B block inactive, CtBP-E1A inh inactive, HP1b binding inh inactive and Six1-Eya2 inh inactive.
COc1ccc(N=C(C)C2C(=O)c3ccccc3C2=O)cc1 was read as CtBP-E1A inh inactive and Six1-Eya2 inh inactive.
For CCNC(=O)/N=C1/NC(=O)C(C(C)C)O1 (configuration not stated) the results were JMJD2A Tudor 7.9µM, G9a block inconclusive, BAZ2B block inactive, CtBP-E1A inh inactive, HP1b binding inh inactive and Six1-Eya2 inh inactive.
COC(=O)[C@]12CCCCC=C1N(CCC1=CCCCC1)C(=O)[C@H](CC(=O)NCCCCc1ccccc1)C2 was read as CtBP-E1A inh inactive and Six1-Eya2 inh inactive.
`CCNc1c(C(=O)O)ccc2c1C(=O)c1ccccc1C2=O` gave JMJD2A Tudor inactive, G9a block inconclusive, BAZ2B block 35µM, CtBP-E1A inh inactive, HP1b binding inh inactive and Six1-Eya2 inh inactive.
COCCCNCCOCCSc1ccc(Cl)cc1 was read as JMJD2A Tudor 1.8µM, G9a block inconclusive, BAZ2B block inconclusive, CtBP-E1A inh inactive, HP1b binding inh inconclusive and Six1-Eya2 inh inactive.
For O=C(CSc1nnnn1-c1ccccc1)N1CCCc2ccccc21 the results were JMJD2A Tudor inactive, G9a block inactive, BAZ2B block inactive, CtBP-E1A inh inactive, HP1b binding inh inactive and Six1-Eya2 inh inactive.
C[N+]1(CC(=O)OCCCC2CCCCC2)CCCC1 was read as JMJD2A Tudor inconclusive, G9a block 56.2µM, BAZ2B block inactive, CtBP-E1A inh inactive, HP1b binding inh inconclusive and Six1-Eya2 inh inactive.
Screening COc1ccc(-c2cc(C(F)(F)F)nc(SCC(=O)NC(C)c3ccccc3)n2)cc1 (configuration not stated) returned JMJD2A Tudor inactive, G9a block inactive, BAZ2B block inactive and HP1b binding inh inactive.
`CN(C)S(=O)(=O)N1CCC(Oc2ccc(C(=O)N3CCCCCCC3)cc2)CC1` gave JMJD2A Tudor inactive, G9a block inconclusive, BAZ2B block 56.2µM, CtBP-E1A inh inactive, HP1b binding inh inactive and Six1-Eya2 inh inactive.
CCS(=O)(=O)C1=NN2C(=N)/C(=C\c3ccc(OC(=O)c4ccco4)c(OC)c3)C(=O)N=C2S1 was read as JMJD2A Tudor inconclusive, G9a block 32µM, BAZ2B block inactive, CtBP-E1A inh inactive, HP1b binding inh inactive and Six1-Eya2 inh inactive.
Screening COc1cc(OC)cc(C(=O)NNc2nc3cc4c(cc3s2)OCO4)c1 returned JMJD2A Tudor inconclusive, G9a block inconclusive, BAZ2B block inconclusive, CtBP-E1A inh inactive, HP1b binding inh inactive and Six1-Eya2 inh inactive.
Screening Fc1ccc(C(c2ccc(F)cc2)N2CCN(C/C=C/c3ccccc3)CC2)cc1 returned JMJD2A Tudor inconclusive, G9a block 21µM!, BAZ2B block inconclusive, CtBP-E1A inh inactive, HP1b binding inh inactive and Six1-Eya2 inh inconclusive.
Cc1cccc(NC(=O)C(C)Sc2nc3nc(C)cc(C)n3n2)c1 (configuration not stated) was read as JMJD2A Tudor inactive, CtBP-E1A inh inactive, HP1b binding inh inactive and Six1-Eya2 inh inactive.
Cc1cccc(CNc2ccnc(-c3cccc(C#N)c3)n2)c1 was read as G9a block inactive[0.501 µM].
For O=C(NCc1ccc2c(c1)OCO2)c1ccc(N2CCCCCC2)c([N+](=O)[O-])c1 the results were JMJD2A Tudor inconclusive, G9a block 35µM, BAZ2B block inconclusive, CtBP-E1A inh inconclusive, HP1b binding inh inconclusive and Six1-Eya2 inh inactive.
CCOc1cc(/C=N/Nc2ccc(S(=O)(=O)Nc3ccccc3C(=O)O)cc2[N+](=O)[O-])cc(Cl)c1O was read as CtBP-E1A inh inactive and Six1-Eya2 inh inconclusive.
`Cc1cc(C)cc(CC(=O)N2CCC2(C)C(=O)NS(=O)(=O)c2cc(C)ccc2F)c1` (configuration not stated) gave CtBP-E1A inh inactive and Six1-Eya2 inh inactive.
`COCC(=O)N1CCC(Oc2ccc(C(=O)NC(C)c3nc(C)sc3C)cc2)CC1` (configuration not stated) gave JMJD2A Tudor inactive, G9a block inactive, BAZ2B block inactive, CtBP-E1A inh inactive, HP1b binding inh inactive and Six1-Eya2 inh inactive.
`CN1CCN(c2ccccc2/C=C2/C(=O)Nc3ccccc32)CC1` gave JMJD2A Tudor inactive, G9a block 50.1µM, BAZ2B block inactive, CtBP-E1A inh inactive, HP1b binding inh inactive and Six1-Eya2 inh inactive.
For CN(C)CCCN1C(=O)c2cccc3c([N+](=O)[O-])ccc(c23)C1=O the results were JMJD2A Tudor inactive, G9a block inconclusive, BAZ2B block inconclusive, CtBP-E1A inh inactive, HP1b binding inh inactive and Six1-Eya2 inh inactive.
`O=C(NCc1n[nH]c(=S)n1-c1cccc(C(F)(F)F)c1)c1ccc(S(=O)(=O)N2CCCCC2)cc1` gave JMJD2A Tudor inactive, G9a block 8.9µM, BAZ2B block inactive, CtBP-E1A inh inactive, HP1b binding inh inactive and Six1-Eya2 inh inactive.
For CC(=O)c1c(C)oc2c(Cl)cc(NS(=O)(=O)c3cc(C)c(C)cc3C)cc12 the results were JMJD2A Tudor inactive, G9a block inactive, BAZ2B block inactive and HP1b binding inh inactive.
Cc1cccc(C)c1OCc1n[nH]c(=S)n1-c1ccccc1 was read as JMJD2A Tudor inconclusive, G9a block 2.51µM, BAZ2B block inactive, CtBP-E1A inh inactive, HP1b binding inh inactive and Six1-Eya2 inh inactive.
For NCC1C2CCC(O2)C1CO (configuration not stated) the results were CtBP-E1A inh inactive and Six1-Eya2 inh inactive.
